From PubChem BioAssay (Tox21)
Values joined by “and” are separate entries in the source; they are usually repeats but may differ in a detail not shown here. Equal values may be shown once. Records with an inconclusive call do not appear. Active and inactive are the calls of the source. Unless noted, the call rests on the fitted dose curve; in most records, active means well fitted curve in the direction sought with a large enough effect in the repeat runs; inconclusive means weak or mixed curves; inactive means no such curve, though single readings can be large; an effect the other way counts as inactive or inconclusive.

Experiments:
[1] = qHTS assay to identify small molecule antagonists of the thyroid receptor (TR) signaling pathway (AID 743065); further: nearly all actives have a fitted effect of over 55% in size; further: potency means the concentration at half of the fitted maximal effect
In short: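 Antagonism measured as loss of luciferase signal in GH3 cells stably carrying a TRE-luciferase reporter, co-treated with compound and T3 (1 nM final) for 23.5 h at 37 C. Viability was read in the same well by CellTiter-Fluor.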

[2] = system: thyroid hormone receptor (rat, GH3 cells); assay: qHTS assay to identify small molecule agonists of the thyroid receptor (TR) signaling pathway (AID 743066; calls by dose curve)
[3] = qHTS assay to identify small molecule antagonists of the estrogen receptor alpha (ER-alpha) signaling pathway - cell viability counter screen (AID 743074; calls by dose curve;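 further: HEK293 cells carrying ER-alpha-UAS-bla reporter stimulated with 17beta-estradiol; nearly all actives have a fitted effect of over 45% in size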)
Aromatase (Homo sapiens) = Aromatase (Homo sapiens) (UniProt P11511); assay: qHTS assay to identify aromatase inhibitors (AID 743083); further: nearly all actives have a fitted effect of over 55% in size; further: potency means the concentration at half of the fitted maximal effect
[4] = qHTS assay to identify small molecule antagonists of the peroxisome proliferator-activated receptor gamma (PPARg) signaling pathway - cell viability counter screen (AID 743194); conditions: Potency: co-treated with 50 nM rosiglitazone unless noted; further: nearly all actives have a fitted effect of over 55% in size; further: potency means the concentration at half of the fitted maximal effect
In short: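 Viability was measured as CellTiter-Glo luminescence in GeneBLAzer PPARg UAS-bla HEK293H cells. These cells had been exposed 17 h at 37 C to compounds together with rosiglitazone at 50 nM final, with the beta-lactamase readout taken in the same wells.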

[5] = qHTS assay for small molecule agonists of the antioxidant response element (ARE) signaling pathway - cell viability counter screen (AID 743203; calls by dose curve; further: nearly all actives have a fitted effect of over 55% in size; further: potency means the concentration at half of the fitted maximal effect)
In short: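 Compounds in DMSO were pinned onto ARE-bla HepG2 cells plated 5 hrs earlier at 2,000 cells/well. Sixteen hours later at 37C/5% CO2, CellTiter-Glo was added and luminescence measured after 30 min at room temperature.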

[6] = qHTS assay for small molecule activators of the heat shock response signaling pathway - cell viability counter screen (AID 743209); further: nearly all actives have a fitted effect of over 50% in size; further: potency means the concentration at half of the fitted maximal effect
In short: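 Counter screen for cytotoxicity in HeLa HSE-bla reporter cells. Treatment was 5 h at 37 C; viability was detected by luminescent ATP assay (CellTiter-Glo) in the same wells as the beta-lactamase read.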

[7] = qHTS assay for small molecule activators of the heat shock response signaling pathway (AID 743210; active means well fitted activation curve with a large enough effect in the signal ratio in the repeat runs, with a control signal flat, not every such curve was filed as active; the % refers to the signal ratio; further: potency means the concentration at half of the fitted maximal effect;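 on activation: HeLa cells with beta-lactamase reporter driven by heat shock elements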)
In short: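 HeLa HSE-bla cells, overnight plating; cpd in DMSO 5 h, 37 C; LiveBLAzer B/G FRET substrate 2.5 h RT; fluorescence intensity read.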

[8] = biological target: Estrogen receptor (Homo sapiens) (UniProt P03372); assay: qHTS assay to identify small molecule antagonists of the estrogen receptor alpha (ER-alpha) signaling pathway (AID 743069; active means well fitted curve in the direction sought with a large enough effect in the signal ratio in the repeat runs, not every such curve was filed as active; the % refers to the signal ratio; further: potency means the concentration at half of the fitted maximal effect)
In short: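 ER-alpha-UAS-bla GripTite HEK293 line; 2% charcoal-stripped FBS overnight; plated, 4 hr 37C/5% CO2; cpd in DMSO + 17beta-estradiol, 18 hr 37C; LiveBLAzer B/G FRET substrate 2 hr RT; fluorescence intensity.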

[9] = biological target: Estrogen receptor (Homo sapiens) (UniProt P03372); assay: qHTS assay to identify small molecule agonists of the estrogen receptor alpha (ER-alpha) signaling pathway (AID 743075; calls by dose curve;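 further: HEK293 GripTite cells with ER-alpha and UAS-driven beta-lactamase reporter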)
[10] = biological target: Estrogen receptor (Homo sapiens) (UniProt P03372); assay: qHTS assay to identify small molecule agonists of the estrogen receptor alpha (ER-alpha) signaling pathway using the BG1 cell line (AID 743079); conditions: BG1Luc4E2 cells, ERE-luciferase agonist, 22 h; activation: at 70.3 µM (top of the series); further: nearly all actives have a fitted effect of over 20% in size; further: potency means the concentration at half of the fitted maximal effect
[11] = qHTS assay to identify small molecule antagonists of the estrogen receptor alpha (ER-alpha) signaling pathway using the BG1 cell line (AID 743080; calls by dose curve;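 further: BG1 cells stimulated with 17beta-estradiol alongside compound; nearly all actives have a fitted effect of over 25% in size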; further: potency means the concentration at half of the fitted maximal effect)
In short: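 Readout is ONE-Glo luminescence, taken 30 min at room temperature after reagent addition, preceded by a CellTiter-Fluor viability read; BG1-Luc-4E2 cells had received compound and 17beta-estradiol for 21.5 h at 37 C.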

[12] = qHTS assay to identify small molecule antagonists of the estrogen receptor alpha (ER-alpha) signaling pathway using the BG1 cell line - cell viability counter screen (AID 743081);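 further: compound given together with 17beta-estradiol as the ER stimulus; nearly all actives have a fitted effect of over 45% in size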
[13] = biological target: Aryl hydrocarbon receptor (Homo sapiens) (UniProt P35869); assay: qHTS assay to identify small molecule that activate the aryl hydrocarbon receptor (AhR) signaling pathway (AID 743085); further: nearly all actives have a fitted effect of over 15% in size; further: potency means the concentration at half of the fitted maximal effect;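 on activation: HG2L7.5c1 human HepG2 liver cells with stably integrated DRE-driven firefly reporter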
In short: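 Stably transfected human liver carcinoma cells (HG2L7.5c1; 20 DRE-firefly luciferase) were incubated 5 h, dosed, and kept 24 h at 37C. Agonism was scored from increased luciferase luminescence.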

[14] = qHTS assay to identify small molecule that activate the aryl hydrocarbon receptor (AhR) signaling pathway - cell viability counter screen (AID 743086);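 further: HepG2 liver cells carrying the AhR DRE luciferase reporter; nearly all actives have a fitted effect of over 45% in size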
In short: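 Cytotoxicity counter screen: CellTiter-Fluor signal (30 min, 37 C) in 4000 HepG2 cells/well carrying the DRE-luciferase reporter, following 24 h compound exposure at 37 C.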

[15] = biological target: Peroxisome proliferator-activated receptor gamma (Homo sapiens) (UniProt P37231); assay: qHTS assay to identify small molecule antagonists of the peroxisome proliferator-activated receptor gamma (PPARg) signaling pathway (AID 743191; calls by dose curve; further: nearly all actives have a fitted effect of over 30% in size; further: potency means the concentration at half of the fitted maximal effect)
In short: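 Beta-lactamase reporter under UAS control in HEK293H PPARg-bla cells; compound treatment 17 h at 37C. Read-out: fluorescence intensity after 1 h room-temperature incubation with LiveBLAzer B/G FRET substrate.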

[16] = qHTS assay to identify small molecule antagonists of the thyroid receptor (TR) signaling pathway - cell viability counter screen (AID 743064); further: nearly all actives have a fitted effect of over 50% in size
In short: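 CellTiter-Fluor readout, 30 min at 37 °C/5% CO2, following 23.5 h incubation of GH3.TRE-Luc cells with test compound and 1 nM T3 (final).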

[17] = qHTS assay to identify aromatase inhibitors - cell viability counter screen (AID 743084)
[18] = biological target: Peroxisome proliferator-activated receptor gamma (Homo sapiens) (UniProt P37231); assay: qHTS assay to identify small molecule agonists of the peroxisome proliferator-activated receptor gamma (PPARg) signaling pathway (AID 743094; active means well fitted activation curve with a large enough effect in the signal ratio in the repeat runs, not every such curve was filed as active; the % refers to the signal ratio)
In short: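 Following 5 h plating at 37C, PPARg-bla HEK293H cells receive compound or DMSO for 17 h; fluorescence intensity is recorded after LiveBLAzer B/G loading for 1 h at room temperature.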

[19] = qHTS assay for small molecule agonists of the antioxidant response element (ARE) signaling pathway (AID 743202; active means well fitted activation curve with a large enough effect in the signal ratio in the repeat runs, not every such curve was filed as active; the % refers to the signal ratio; further: potency means the concentration at half of the fitted maximal effect)
In short: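 Quantitative high-throughput format in HepG2 cells bearing an integrated ARE-beta-lactamase reporter. Compound exposure lasted 16 h at 37 C, and fluorescence was read 2 h after adding LiveBLAzer B/G substrate at room temperature.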

Measured: Potency

Peroxisome proliferator-activated receptor gamma (Homo sapiens), sequence (P37231 whole entry, looked up): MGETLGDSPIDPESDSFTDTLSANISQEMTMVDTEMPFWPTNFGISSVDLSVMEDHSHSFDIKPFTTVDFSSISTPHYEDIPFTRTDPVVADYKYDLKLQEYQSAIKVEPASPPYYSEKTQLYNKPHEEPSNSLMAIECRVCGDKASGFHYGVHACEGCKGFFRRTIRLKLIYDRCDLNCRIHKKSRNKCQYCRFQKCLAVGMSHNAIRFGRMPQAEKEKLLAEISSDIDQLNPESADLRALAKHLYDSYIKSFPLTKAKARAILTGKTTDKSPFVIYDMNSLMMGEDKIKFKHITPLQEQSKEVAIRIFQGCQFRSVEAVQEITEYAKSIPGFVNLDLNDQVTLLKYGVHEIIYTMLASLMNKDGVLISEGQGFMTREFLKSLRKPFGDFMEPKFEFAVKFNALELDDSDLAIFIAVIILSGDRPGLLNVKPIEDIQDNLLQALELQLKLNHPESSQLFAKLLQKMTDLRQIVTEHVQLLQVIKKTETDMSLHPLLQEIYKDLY
Estrogen receptor (Homo sapiens), sequence (P03372 whole entry, looked up): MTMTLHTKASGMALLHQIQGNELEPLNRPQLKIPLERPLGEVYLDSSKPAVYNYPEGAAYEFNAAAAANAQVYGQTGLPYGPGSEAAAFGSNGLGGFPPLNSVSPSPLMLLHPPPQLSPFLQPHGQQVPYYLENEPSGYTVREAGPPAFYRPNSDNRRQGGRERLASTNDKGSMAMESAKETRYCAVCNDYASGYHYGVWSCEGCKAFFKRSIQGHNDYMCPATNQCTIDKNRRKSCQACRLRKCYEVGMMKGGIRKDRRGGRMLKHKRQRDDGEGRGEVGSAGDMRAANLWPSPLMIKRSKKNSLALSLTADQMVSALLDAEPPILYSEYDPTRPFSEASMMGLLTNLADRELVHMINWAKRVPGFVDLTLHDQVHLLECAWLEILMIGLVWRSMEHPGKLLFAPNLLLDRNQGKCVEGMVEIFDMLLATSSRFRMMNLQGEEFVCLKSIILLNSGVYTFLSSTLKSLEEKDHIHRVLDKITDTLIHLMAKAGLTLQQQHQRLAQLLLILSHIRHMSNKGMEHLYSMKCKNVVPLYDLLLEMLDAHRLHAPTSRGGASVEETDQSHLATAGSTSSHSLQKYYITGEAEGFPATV
Aromatase (Homo sapiens), sequence (P11511 whole entry, looked up): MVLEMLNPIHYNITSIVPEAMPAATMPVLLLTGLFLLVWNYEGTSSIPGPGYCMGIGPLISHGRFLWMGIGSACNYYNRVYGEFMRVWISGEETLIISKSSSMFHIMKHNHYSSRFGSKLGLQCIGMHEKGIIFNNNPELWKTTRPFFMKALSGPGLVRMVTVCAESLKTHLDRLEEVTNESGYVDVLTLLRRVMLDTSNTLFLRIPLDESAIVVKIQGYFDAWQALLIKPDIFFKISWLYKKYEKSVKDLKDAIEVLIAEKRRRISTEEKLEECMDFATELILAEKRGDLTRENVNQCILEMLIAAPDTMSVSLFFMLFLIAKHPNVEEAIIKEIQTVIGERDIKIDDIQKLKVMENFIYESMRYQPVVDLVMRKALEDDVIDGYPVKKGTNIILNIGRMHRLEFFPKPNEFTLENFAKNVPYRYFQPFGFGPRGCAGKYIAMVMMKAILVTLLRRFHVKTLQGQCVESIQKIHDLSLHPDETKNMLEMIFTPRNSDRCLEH
Aryl hydrocarbon receptor (Homo sapiens), sequence (P35869 whole entry, looked up): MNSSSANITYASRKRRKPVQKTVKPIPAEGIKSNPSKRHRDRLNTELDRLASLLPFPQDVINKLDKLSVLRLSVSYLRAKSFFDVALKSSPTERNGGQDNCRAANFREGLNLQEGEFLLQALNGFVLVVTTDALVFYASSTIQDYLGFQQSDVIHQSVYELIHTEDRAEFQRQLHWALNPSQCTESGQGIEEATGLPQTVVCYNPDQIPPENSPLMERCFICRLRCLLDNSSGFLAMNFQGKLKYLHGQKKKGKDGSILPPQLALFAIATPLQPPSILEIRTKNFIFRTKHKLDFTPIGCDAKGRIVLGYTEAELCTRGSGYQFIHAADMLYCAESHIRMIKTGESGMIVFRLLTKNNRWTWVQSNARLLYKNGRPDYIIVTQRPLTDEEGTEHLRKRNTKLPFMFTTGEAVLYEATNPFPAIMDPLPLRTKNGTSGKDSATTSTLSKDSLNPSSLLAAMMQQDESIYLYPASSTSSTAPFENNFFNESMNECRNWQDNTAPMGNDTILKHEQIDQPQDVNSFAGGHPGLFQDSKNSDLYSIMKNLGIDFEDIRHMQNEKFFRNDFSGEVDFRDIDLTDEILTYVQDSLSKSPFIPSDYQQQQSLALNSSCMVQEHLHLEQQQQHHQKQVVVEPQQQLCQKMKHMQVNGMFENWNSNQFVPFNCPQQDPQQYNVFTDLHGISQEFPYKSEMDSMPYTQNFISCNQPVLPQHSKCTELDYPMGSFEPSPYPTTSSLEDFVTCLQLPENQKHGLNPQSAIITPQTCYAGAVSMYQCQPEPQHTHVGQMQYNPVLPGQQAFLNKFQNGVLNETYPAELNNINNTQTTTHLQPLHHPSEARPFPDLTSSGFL

CN1CCc2cc3c(cc2C1O)OCO3 (stereo not given)
active: [7] 39.1 µM
inactive: [1] | [2] | [3] | Aromatase (Homo sapiens) | [4] | [5] | [6]

CCC(C)c1cccc(C(C)CC)c1O (stereo not given)
active: [1] 61.1 µM
inactive: [2] | [8] | [3] | [9] | [10] | [11] | [12] | [13] | [14] | [15] | [4] | [5] | [6]

CCOP(=O)(Sc1ccccc1)Sc1ccccc1
active: [15] 54.9 µM
inactive: [16] | [3] | [9] | [12] | [17] | [14] | [18] | [5] | [6]

COc1ccc2c3c1O[C@H]1[C@H](O)CC[C@H]4[C@@H](C2)N(C)CC[C@@]341
inactive: [16] | [3] | [12] | Aromatase (Homo sapiens) | [17] | [13] | [14] | [18] | [15] | [4] | [5]

COC(=O)c1cc(Oc2ccc(Cl)cc2Cl)ccc1[N+](=O)[O-]
inactive: [2] | [3] | [12] | [17] | [13] | [14] | [19] | [5] | [6] | [7]
active: [1] 61.1 µM | [15] 43.6 µM

S=C=Nc1ccccc1
inactive: [1] | [2] | [8] | [3] | [9] | [10] | [11] | [12] | Aromatase (Homo sapiens) | [17] | [13] | [14] | [18] | [15] | [4] | [5] | [6] | [7]

C[C@@H]1CC2=CC(=O)CC[C@@H]2[C@H]2CC[C@@]3(C)[C@@H](CC[C@]3(C)O)[C@@H]21
inactive: [15] | [4] | [5] | [6] | [7]

Cc1c([N+](=O)[O-])c(C)c([N+](=O)[O-])c(C(C)(C)C)c1[N+](=O)[O-]
inactive: [2] | [3] | [9] | [10] | [11] | [12] | [17] | [13] | [14] | [18] | [15] | [4] | [19] | [5] | [6] | [7]

CCCCC(CC)COC(=O)c1ccccc1C(=O)OCC(CC)CCCC (stereo not given)
inactive: [2] | [8] | [9] | [10] | [11] | [12] | Aromatase (Homo sapiens) | [17] | [13] | [14] | [18] | [5]

Brc1ccc(Oc2ccc(Br)cc2Br)c(Br)c1
active: [10] 19.4 µM
inactive: [2] | [3] | [9] | [12] | Aromatase (Homo sapiens) | [17] | [13] | [18] | [15] | [4] | [19] | [7]

CCN(CC)Cc1nccn1-c1ccc([N+](=O)[O-])cc1C(=O)c1ccccc1Cl
active: [19] 21.1 µM
inactive: [2] | [3] | [17] | [14] | [4] | [5] | [6] | [7]

Cc1ccc([N+](=O)[O-])[c]2c1[O][Hg]2
active: [4] 2.98 µM | [5] 4.22 µM | [6] 5.31 µM

Clc1cc(Cl)c(-c2cc(Cl)c(Cl)cc2Cl)cc1Cl
inactive: [2] | [3] | [12] | Aromatase (Homo sapiens) | [17] | [14] | [18] | [4] | [19] | [5] | [6] | [7]

C[C@]12Cc3cn[nH]c3C[C@@H]1CC[C@@H]1[C@@H]2CC[C@@]2(C)[C@H]1CC[C@]2(C)O
active: [19] 26.6 µM
inactive: [4] | [5] | [6]

O=[N+]([O-])[O-].[Tl+]
inactive: [3] | [12] | [17] | [13] | [6]
active: Aromatase (Homo sapiens) 69.1 µM

[O]=[Cr](=[O])([OH])[O][Cr](=[O])(=[O])[OH]
active: Aromatase (Homo sapiens) 13.3 µM and 2.46 µM and 2.43 µM | [4] 3.93 µM and 7.74 µM | [5] 21.9 µM and 30.6 µM | [6] 39.3 µM and 43.6 µM
inactive: [2] | [8] | [3] | [9] | [10] | [11] | [12] | [17] | [13] | [14] | [18]

C#CCC1=C(C)C(OC(=O)C2C(C=C(C)C)C2(C)C)CC1=O (stereo not given)
inactive: [3] | [12] | [14] | [4] | [5] | [6]
active: [1] 60.7 µM

Cc1ccn2nc(S(=O)(=O)Nc3c(F)cccc3F)nc2n1
inactive: [3] | [12] | Aromatase (Homo sapiens) | [17] | [14] | [18] | [15] | [4] | [19] | [5] | [6] | [7]

CC(Cc1ccccc1)N(C)Cc1ccco1 (stereo not given)
inactive: [15] | [4] | [19] | [5] | [6] | [7]

O=C(N[C@H]1N=C(c2ccccc2F)c2cccc3c2N(CC3)C1=O)c1cc2ccccc2[nH]1
inactive: [2] | [12] | Aromatase (Homo sapiens) | [17] | [18] | [4] | [5] | [6]
active: [1] 5.96 µM | [13] 5.31 µM

C[C@]12CC[C@H]3[C@@H](CCC4=CC(=O)CC[C@@H]43)[C@@H]1CC[C@@H]2OC(=O)CCc1ccco1
active: [4] 29.8 µM [setting not given] | [6] 13.3 µM

O.O.O.O=C([O-])[C@H]([O-])[C@@H]([O-])C(=O)[O-].O=C([O-])[C@H]([O-])[C@@H]([O-])C(=O)[O-].[K+].[K+].[Sb+3].[Sb+3]
active: [8] 17.5 µM [inhibitor]
inactive: [2] | [3] | [9] | [17] | [13] | [5] | [6]

C[C@H]1[C@H](c2ccc(Cl)cc2)SC(=O)N1C(=O)NC1CCCCC1
inactive: [3] | [9] | [12] | [17] | [13] | [14] | [18] | [4] | [5] | [6]
active: [1] 61.1 µM | [11] 61.1 µM
